# Assay results published in PubChem BioAssay (EPA / NIEHS).
# Some structures have more than one record in an assay (separate samples or runs), and their calls can disagree. Activity calls are given as the source filed them. How the source made its calls: active means hit-call score of the fitted dose curve at least 0.9, where 1 is the maximum; inactive means score below 0.9.
# Assay: ATG_DR4_LXR_CIS: Attagene CIS-FACTORIAL HepG2 Assay for human Liver X Receptor (LXR), DR4 submotif (AID 2282929)
# Details: HepG2 Attagene DR4 cis-reporter, mRNA transcription; actives raise or lower the signal
# Experimental: ATG_CIS is a cell-based, multiplexed-readout assay that uses HepG2, a human liver cell line, with measurements taken at 24 hours after chemical dosing in a 24-well plate.ATG_DR4_LXR_CIS is one of 52 assay component(s) measured or calculated from the ATG_CIS assay. It is designed to make measurements of mRNA induction, a form of inducible reporter, as detected with fluorescence intensity signals by Reverse transcription polymerase chain reaction (RT-PCR) and Capillary electrophoresis technology.Data from the assay component ATG_DR4_LXR_CIS was analyzed into 1 assay endpoint. This assay endpoint, ATG_DR4_LXR_CIS, was analyzed with bidirectional fitting relative to DMSO as the negative control and baseline of activity. Using a type of inducible reporter, measures of mRNA for gain or loss-of-signal activity can be used to understand the reporter gene at the transcription factor-level as they relate to the gene NR1H2 and NR1H3. Furthermore, this assay endpoint can be referred to as a primary readout, because this assay has produced multiple assay endpoints where this one serves a reporter gene function. To generalize the intended target to other relatable targets, this assay endpoint is annotated to the nuclear receptor intended target family, where the subfamily is non-steroidal.
# Human liver HepG2 cells are transiently transfected with multiple reporter transcription units (MRTUs) in 6-well plates using FuGene 6 reagent (Roche; 3 ml FuGene/1 mg DNA). The MRTU constructs are regulated by a cis-regulating element (promoter). […] A major difference between the CIS and TRANS system is that in CIS activities of endogenous TFs are measured, whereas the TRANS assay evaluates changes in activities of exogenous, chimeric NR-Gal4 proteins. […] At the end of 24 hour incubation, total RNA was isolated using TriZol reagent (Invitrogen). The isolated RNA is then reverse-transcribed using oligo(dT) primer and Mo-MLV reverse transcriptase (Invitrogen) with DNAse I (Ambion) treatment for 30 min. The one-tenth of the produced cDNA was amplified by PCR using Taq DNA polymerase (Invitrogen) and two reporter sequence-specific primers. The PCR products were fluorescently labeled by primer extension with 6-arboxyfluorescein (6-FAM) 5'-labeled reporter sequence-specific primer (2 min at 95 C, 20 s at 68 C and 10 min at 72 C) and these products were digested with 5U of HpaI (New England Biolabs) for 2h at 37 C. The fragments were purified using Qiaquick PCR columns (Qiagen), analyzed on an ABI 3130xL genetic analyzer (Applied Biosystems) with peak positions identified by using a set of X-rhodamine (ROX)-labeled MapMarker1000 molecular weight standards (BioVentures). The raw capillary electrophoresis data was processed using Attagraph software (Attagene).
Compound,outcome,AC50
COP(=O)(OC)C(O)C(Cl)(Cl)Cl (stereo not given),inactive,
CSC1=N[C@@](C)(c2ccccc2)C(=O)N1Nc1ccccc1,inactive,
CCCCOC(=O)c1ccccc1C(=O)O,inactive,
CCC(CC)Nc1c([N+](=O)[O-])cc(C)c(C)c1[N+](=O)[O-],,37.9 µM (active)
Nc1nc(N)nc(NC2CC2)n1,inactive,
CC(=NC#N)N(C)Cc1ccc(Cl)nc1,inactive,
COP(=O)(NC(C)=O)SC (stereo not given),inactive,
CCc1cnc(C2=NC(C)(C(C)C)C(=O)N2)c(C(=O)O)c1 (stereo not given),inactive,
CNC(=O)ON=C(C)SC,inactive,
O=[N+]([O-])c1cc(C(F)(F)F)c(Cl)c([N+](=O)[O-])c1Nc1ncc(C(F)(F)F)cc1Cl,inactive,11.1 µM (active)
FC(F)C(F)(F)OCC(Cn1cncn1)c1ccc(Cl)cc1Cl (stereo not given),,50 µM (active)
CC1(C(=O)Nc2ccc(O)c(Cl)c2Cl)CCCCC1,inactive,
COc1cc(OC)nc(Sc2cccc(Cl)c2C(=O)O)n1,inactive,
CN(C)C(=O)Nc1cccc(C(F)(F)F)c1,inactive,
COP(=O)(OC)OC(Br)C(Cl)(Cl)Br (stereo not given),inactive,
CC(COc1ccc(Oc2ccccc2)cc1)Oc1ccccn1 (stereo not given),inactive,
CC(Oc1cccc(Cl)c1)C(=O)O (stereo not given),inactive,
CC[C@H](C)[C@H]1O[C@]2(C=C[C@@H]1C)C[C@@H]1C[C@@H](C/C=C(\C)[C@@H](O[C@H]3C[C@H](OC)[C@@H](O[C@H]4C[C@H](OC)[C@@H](NC)[C@H](C)O4)[C@H](C)O3)[C@@H](C)/C=C/C=C3\CO[C@@H]4[C@H](O)C(C)=C[C@@H](C(=O)O1)[C@]34O)O2,inactive,
CCOP(=S)(Oc1cnc(C(C)(C)C)nc1)OC(C)C (stereo not given),,12.9 µM (active)
CCCOc1nn(C(=O)NS(=O)(=O)c2ccccc2C(=O)OC)c(=O)n1C,inactive,

Compound,outcome,AC50
CCC(=NOC/C=C/Cl)C1=C(O)CC(C2CCOCC2)CC1=O (stereo not given),inactive,
Cc1cc(C2CC2)nc(Nc2ccccc2)n1,inactive,
C=C(C)[C@H]1Cc2c(ccc3c2O[C@@H]2COc4cc(OC)c(OC)cc4[C@@H]2C3=O)O1,inactive,
S=C1NCCN1,inactive,
CCCCOC(=O)[C@@H](C)Oc1ccc(Oc2ccc(C#N)cc2F)cc1,inactive,
CSc1nc(NC(C)C)nc(NC(C)C)n1,inactive,
C[N+]1(C)CCCCC1,inactive,
C#CCC1=C(C)C(OC(=O)C2C(C=C(C)C)C2(C)C)CC1=O (stereo not given),,50 µM (active)
CCc1cccc(C)c1N(C(=O)CCl)C(C)COC (stereo not given),,32.1 µM (active)
CCOP(=S)(OCC)OC(Cl)C(Cl)(Cl)Cl (stereo not given),inactive,
COc1cccc(C(=O)NN(C(=O)c2cc(C)cc(C)c2)C(C)(C)C)c1C,,50 µM (active)
CCc1cccc(CC)c1N(COC)C(=O)CCl,inactive,
CCOP(=S)(OCC)SCCSCC,inactive,
CNC(=O)ON=C(SC)C(=O)N(C)C,inactive,
CCOP(=O)(OCC)Oc1cc(C)nc(C(C)C)n1,inactive,
CCOP(=O)(NC(C)C)Oc1ccc(SC)c(C)c1 (stereo not given),inactive,
CCOP(=S)(OCC)Oc1ccc2c(C)c(Cl)c(=O)oc2c1,inactive,
CCOC(=O)COc1cc(-c2nn(C)c(OC(F)F)c2Cl)c(F)cc1Cl,inactive,
CC(C)N(C(=O)SCC(Cl)=C(Cl)Cl)C(C)C,inactive,
